Assay results published in the supplement of paper PMC9694430.

How the values were obtained:
Experiment in all cases: thermal shift delta Tm vs DMSO control; higher = stronger stabilization (binding)
Settings in all cases: 12.5 µM; protein concentration 2 µM
LOC_OS01G57100-cb003 = test system: LOC_OS01G57100-cb003
Method in brief: (§1)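 Heating from 25°C to 95°C at 0.05°C/s, fluorescence was recorded for 19.5 μl wells of 2 μM E. coli-expressed, purified rice kinase domain in 100 mM potassium phosphate pH 7.5, 150 mM NaCl, 10% glycerol and 5 × SYPRO Orange with compound in DMSO. Boltzmann fits gave melting temperatures for this differential scanning fluorimetry assay. The shift reported is the mean of three replicates against the DMSO-only protein.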

LOC_OS01G60330-cb001 = test system: LOC_OS01G60330-cb001
Method in brief: as §1

LOC_OS01G60700-cb002 = test system: LOC_OS01G60700-cb002
Method in brief: as §1

LOC_OS01G63280-cb003 = test system: LOC_OS01G63280-cb003
Method in brief: as §1

LOC_OS01G67340-cb003 = test system: LOC_OS01G67340-cb003
Method in brief: as §1

LOC_OS01G70970-cb002 = test system: LOC_OS01G70970-cb002
Method in brief: as §1

LOC_OS02G07810-cb001 = test system: LOC_OS02G07810-cb001
Method in brief: as §1

LOC_OS02G08530-cb003 = test system: LOC_OS02G08530-cb003
Method in brief: as §1

LOC_OS02G14120-cb001 = test system: LOC_OS02G14120-cb001
Method in brief: as §1

LOC_OS02G17970-cb001 = test system: LOC_OS02G17970-cb001
Method in brief: as §1

LOC_OS02G45750-cb003 = test system: LOC_OS02G45750-cb003
Method in brief: as §1

LOC_OS02G54510-cb004 = test system: LOC_OS02G54510-cb004
Method in brief: as §1

LOC_OS03G04050-cb001 = test system: LOC_OS03G04050-cb001
Method in brief: as §1

LOC_OS03G12390-cb001 = test system: LOC_OS03G12390-cb001
Method in brief: as §1

LOC_OS03G27990-cb004 = test system: LOC_OS03G27990-cb004
Method in brief: as §1

LOC_OS03G50450-cb001 = test system: LOC_OS03G50450-cb001
Method in brief: as §1

LOC_OS03G50810-cb003 = test system: LOC_OS03G50810-cb003
Method in brief: as §1

LOC_OS04G35114-cb001 = test system: LOC_OS04G35114-cb001
Method in brief: as §1

LOC_OS04G38480-cb003 = test system: T1, LOC_OS04G38480-cb003
T1 sequence (whole entry): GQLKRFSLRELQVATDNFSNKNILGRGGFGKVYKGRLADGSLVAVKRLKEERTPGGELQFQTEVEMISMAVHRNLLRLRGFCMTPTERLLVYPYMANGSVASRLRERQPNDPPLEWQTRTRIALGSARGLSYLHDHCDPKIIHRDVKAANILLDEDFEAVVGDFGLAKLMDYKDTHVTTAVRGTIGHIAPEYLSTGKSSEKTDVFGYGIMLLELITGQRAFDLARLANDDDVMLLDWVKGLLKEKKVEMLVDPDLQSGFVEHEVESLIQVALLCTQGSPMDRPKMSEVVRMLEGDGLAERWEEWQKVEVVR
Method in brief: as §1

LOC_OS04G41100-cb001 = test system: T2, LOC_OS04G41100-cb001
T2 sequence (whole entry): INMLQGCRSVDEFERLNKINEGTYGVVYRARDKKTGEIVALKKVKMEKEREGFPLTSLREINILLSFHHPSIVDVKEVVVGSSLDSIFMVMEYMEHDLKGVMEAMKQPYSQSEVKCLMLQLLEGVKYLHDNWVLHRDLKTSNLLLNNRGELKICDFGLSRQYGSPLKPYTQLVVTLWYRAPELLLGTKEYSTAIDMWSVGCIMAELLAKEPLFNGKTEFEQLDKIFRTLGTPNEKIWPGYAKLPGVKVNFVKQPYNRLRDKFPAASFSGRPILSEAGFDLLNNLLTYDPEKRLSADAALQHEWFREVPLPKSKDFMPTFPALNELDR
Method in brief: as §1
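Also: purified Escherichia coli-expressed rice kinase domain construct.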

Compound	thermal shift delta Tm (LOC_OS01G57100-cb003) [°C]	thermal shift delta Tm (LOC_OS01G60330-cb001) [°C]	thermal shift delta Tm (LOC_OS01G60700-cb002) [°C]	thermal shift delta Tm (LOC_OS01G63280-cb003) [°C]	thermal shift delta Tm (LOC_OS01G67340-cb003) [°C]	thermal shift delta Tm (LOC_OS01G70970-cb002) [°C]	thermal shift delta Tm (LOC_OS02G07810-cb001) [°C]	thermal shift delta Tm (LOC_OS02G08530-cb003) [°C]	thermal shift delta Tm (LOC_OS02G14120-cb001) [°C]	thermal shift delta Tm (LOC_OS02G17970-cb001) [°C]	thermal shift delta Tm (LOC_OS02G45750-cb003) [°C]	thermal shift delta Tm (LOC_OS02G54510-cb004) [°C]	thermal shift delta Tm (LOC_OS03G04050-cb001) [°C]	thermal shift delta Tm (LOC_OS03G12390-cb001) [°C]	thermal shift delta Tm (LOC_OS03G27990-cb004) [°C]	thermal shift delta Tm (LOC_OS03G50450-cb001) [°C]	thermal shift delta Tm (LOC_OS03G50810-cb003) [°C]	thermal shift delta Tm (LOC_OS04G35114-cb001) [°C]	thermal shift delta Tm (LOC_OS04G38480-cb003) [°C]	thermal shift delta Tm (LOC_OS04G41100-cb001) [°C]
CC(C)(C#N)c1ccc(N2C(=O)OCc3cnc4ccc(-c5cnc6ccccc6c5)cc4c32)cc1	1.9	0.57	1.49	0.63	0.63	0.56	0.18	0.94	1.27	0.63	0.62	0.01	0.55	0.2	0.32	0.21	0.32	1.01	0.8	0.2
CCN1CCN(Cc2ccc(C(=O)Nc3ccc(C)c(Oc4ccc5c(c4)CC(=O)N5)c3)cc2C(F)(F)F)CC1	2.21	1.36	1.34	0.98	1.05	0.43	1.19	0.8	0.22	1.43	1.5	0.41	0.79	0.12	0.67	1.13	0.7	1.2	1.7	0.5
OC1CCC(Nc2ncc3nc(Nc4c(F)cc(F)cc4F)n([C@H]4CCOC4)c3n2)CC1 (stereo not given in full) [Tanzisertib(CC-930)]	1.12	0.58	0.28	0.29	0.54	0.55	-0.22	1.25	1.58	0.06	0.96	0.18	0.57	0.23	0.5	0.44	0.62	0.93	1.65	0.44
Nc1ccc(C(=O)Nc2cccc(-c3nc(N4CCOCC4)c4oc5ncccc5c4n3)c2)cn1	1.26	1.1	1.16	-0.04	-0.15	0.23	0.77	1.1	0.34	0.35	0.01	0.01	1.54	0.36	0.09	0.25	0.09	0.9	0.66	0.52
Nc1nc(Nc2ccc(S(N)(=O)=O)cc2)nn1C(=O)c1c(F)cccc1F	1.36	7.23	0.65	3.58	3.74	3.11	1.06	1.98	8.28	0.44	9.34	2.82	-0.19	9.07	3.59	0.97	3.42	4.58	2.97	2.3
COc1ccc(COc2ccc(Cc3cnc(N)nc3N)cc2OC)cc1	-0.05	0.76	1.06	0.32	0.31	0.08	0.34	-0.15	1.94	1.56	0.53	0.05	0.43	-0.14	0.29	0.04	0.55	0.34	1.41	0.24
Cc1ccc(NC(=O)c2ccc(CN3CCN(C)CC3)cc2)cc1Nc1nccc(-c2cccnc2)n1 [Imatinib (STI571)]	1.6	0.71	0.95	0.65	0.52	0.38	0.18	1.39	1.22	0.21	1.17	0.22	0.47	-0.05	0.26	0.4	0.42	0.92	0.88	0.5
C=CC(=O)Nc1cc(Nc2nccc(-c3c[nH]c4ccccc34)n2)c(OC)cc1N(C)CCN(C)C	1.63	0.87	1.61	0.65	0.79	0.59	0.87	5.01	4.93	1.65	1.45	0.35	0.7	5.75	0.52	0.87	1.28	4.03	2.42	0.37
Cc1cc(N2CCOCC2)cc2[nH]c(-c3c(NC[C@@H](O)c4cccc(Cl)c4)cc[nH]c3=O)nc12	1.15	6.82	-0.31	1.68	1.08	1.82	0.46	4.03	1.99	0.82	3.33	2.85	0.49	5.81	1.27	4.61	3.54	4.79	-0.48	0.77
N[C@@H]1CCCN(c2c(/C=C3\SC(=O)NC3=O)cccc2-c2ccccc2)C1	0.49	-0.07	0.8	-0.31	-0.25	0.19	0.55	0.62	-0.31	-0.03	0.09	-0.11	0.23	-0.15	0.47	0.53	0.13	0.97	0.39	0.61
CC1(C)CNc2cc(NC(=O)c3cccnc3NCc3ccncc3)ccc21 [Motesanib Diphosphate (AMG-706)]	1.3	1.28	1.09	8.62	-0.45	0.75	0.59	0.61	-0.17	0.6	-0.06	1.49	0.4	-0.39	0.2	-0.1	0.3	0.51	0.65	0.6
COc1cc(Nc2ncc(F)c(Nc3ccc4c(n3)NC(=O)C(C)(C)O4)n2)cc(OC)c1OC	4.83	4.41	0.57	0.28	0.45	2.5	0.41	4	12.4	0.45	6.19	4.62	0.45	9.67	2.62	10.5	5.15	2.97	4.12	0.74
CO[C@@H](C)Cn1c(=O)n(C)c2cnc3ccc(-c4cncc(C(C)(C)O)c4)cc3c21	1.94	0.57	1.37	0.84	0.62	0.44	0.65	1.76	2.83	0.61	1.57	0.18	0.72	0.09	0.68	0.89	0.67	3.42	1.29	0.38
